Source: PubChem BioAssay AID686978 (National Center for Advancing Translational Sciences (NCATS), 2013)
Among all 420,000 compounds or so, about 64,000 (15%) were called active. Roughly 27% stayed inconclusive and do not appear here. Only a sample is shown. Values without a mark were called inactive. Calls follow the shape of the dose curve; as a rule, active = well fitted inhibition curve with a large enough effect; inconclusive = small, poorly fitted or top-dose-only effect; inactive = flat fitted curve, though single readings scatter.

Test: qHTS for Inhibitors of human tyrosyl-DNA phosphodiesterase 1 (TDP1): qHTS in cells in absence of CPT; also: nearly all actives have a fitted effect of over 55% in size
Settings: DT40 Tdp1-/- hTDP1 cells, no CPT, ATP luminescence, 48 h; activity change, negative = growth inhibition: at 46.2 µM (top of the series)
Summary of the method: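 Chicken DT40 Tdp1-/- cells stably complemented with human TDP1 were seeded at 400 cells/well with DMSO in place of 20 nM camptothecin. After compound pinning, cells grew at least 48 hr at 37 °C; viability read by CellTiter-Glo luminescence.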
% is scaled to controls: 0 for no effect and ±100 for the full control effect; potency is read from the fitted curve at half-maximal effect.

SMILES | activity change, negative = growth inhibition | Potency
COCCn1c(=O)c(-c2cc(F)cc(F)c2)nc2cncnc21 | 10.5% | 
O=C(Nc1nnc(-c2ccccc2)o1)c1cccc(S(=O)(=O)N2CCOCC2)c1 |  | 16.4 µM (active)
CCc1ccc(NC(=O)CSc2nnc(-c3cnccn3)n2Cc2ccco2)cc1 | -21.8% | 
Cc1ccc(S(=O)(=O)N(NC2=NS(=O)(=O)c3ccccc32)C(=O)c2ccccc2)cc1 | -14.8% | 
O=C(CCC(=O)OCc1cccc(C(=O)Oc2ccccc2)c1)Nc1cccc2ccccc12 | -21.2% | 
COc1cc2c(cc1OC)CN(C(=O)c1cc(=O)c3ccccc3o1)CC2 |  | 3.26 µM (active)
O=C(NNC(=O)C1C2CCC(C2)C1C(=O)O)c1ccc(Cl)cc1 (centres undefined) | -5.54% | 
COc1ccc(Cl)cc1C=CC=NNC(=O)c1ccncc1 | -17.1% | 
CC(C)c1ccc(C2C(C(=O)c3ccco3)=C(O)C(=O)N2CC2CCCO2)cc1 (centres undefined) | -77.9% (active) | 
COc1cccc(NC(=O)CSc2nnc(C3CCCCC3)n2N)c1 |  | inactive
CCOC(=O)CNC(=O)CSc1ccc2nnc(-c3cccnc3)n2n1 | -1.35% | 
CCOC(=O)N1CCN(C(=O)c2cc3c(ccc4ccccc43)oc2=O)CC1 | -24.1% | 
Cc1ccc(NC(=O)Cn2nnc3sc4c(c3c2=O)CCC(C)C4)cc1 (centres undefined) | -79.2% | 
CCOC(=O)c1ccccc1C(=O)N1CCOCCOCCOCC1 | -14.8% | 
O=C(CSc1nc2[nH]ncc2c(=O)[nH]1)Nc1ccc(F)cc1 | 1.91% | 
Cc1ccc2oc(=O)ccc2c1 | -1.58% | 
C=C(C)Cn1c(N2CCCC2)nc2c1c(=O)[nH]c(=O)n2C | -7.42% | 
COc1ccc(C2(C)NC(=O)N(CC(=O)c3ccc4c(c3)OCO4)C2=O)cc1 (centres undefined) | -20.5% | 
Cn1cnc2c1c(=O)n(Cc1ccccc1C#N)c(=O)n2C | 14.5% | 
Nc1ccc(-c2nnc(-c3ccccc3)o2)cc1 | -8.88% | 
Cc1ccc2nc(-c3ccccc3)cc(C(=O)O)c2c1 | 3.48% | 
Cc1ccccc1NC(=O)NC1(C(=O)N2CCCC2)CCCCC1 | -10.4% | 
O=C(O)CCCN1C(=O)c2ccccc2Sc2ncccc21 | 10.6% | 
Cc1ccc(S(=O)(=O)N2CCN(CC(=O)N/N=C/c3ccc(Br)s3)CC2)cc1 |  | 14.6 µM (active)
CCOC(=O)C1CCN(c2ncnc3c2c(-c2ccccc2)cn3-c2ccc(C)cc2)CC1 |  | 18.4 µM (active)
C[C@@H]1CN([C@@H](C)CO)S(=O)(=O)c2ccc(-c3ccc(C(=O)N(C)C)cc3)cc2O[C@@H]1CN(C)Cc1ccccc1C(=O)O | 10.6% | 
C#CCO[C@@H]1C[C@H](n2cnc3c(=O)[nH]c(NC(=O)C(C)C)nc32)O[C@@H]1CO | 3.17% | 

SMILES | activity change, negative = growth inhibition | Potency
CCOc1cnc(C(=O)NNC(=O)c2ccccc2Br)o1 | 1.36% | 
COCCC(=O)N1CCC(Oc2ccc(C(=O)NCc3ccon3)cc2)CC1 | -24.7% | 
Fc1ccc(OCc2nn3c(Cn4nnc5ccccc54)nnc3s2)cc1 | -27.8% | 
O=C(OCC(=O)N1CCCC1)c1ccc(Cl)nc1 | 0.594% | 
Cc1ccc(C23CC4CC(CC(C(=O)NCC(=O)O)(C4)C2)C3)cc1 | -8.94% | 
O=C(CN1CCN(S(=O)(=O)c2ccc(Cl)s2)CC1)N1CCCCC1 | -6.5% | 
CC(=NNC(=S)N1CCCCCC1)c1ccccn1 |  | 0.0164 µM (active)
CCOc1ccccc1C(=O)NCC(c1ccc(N(C)C)cc1)N1CCCC1 (centres undefined) | -76.7% | 
N#Cc1ccc(OCC(=O)Nc2nc(-c3ccccn3)cs2)cc1 |  | 1.64 µM (active)
Cc1cc2nc(C(F)(F)F)cc(-c3cccs3)n2n1 |  | inactive
CCc1ccc(NC(=O)COC(=O)c2cccs2)cc1 | -20.9% | 
Cc1cc(C(=O)OCC(=O)Nc2ccc(F)c(F)c2)c(C)o1 | -2.49% | 
COc1ccc(-n2nnnc2CNC(=O)c2ccc3ccccc3c2)cc1 | -26.4% | 
CC1(C)CC(N2CCN(C(c3ccccc3)c3ccccc3)CC2)=CC(=[N+]2CCCCC2)C1 |  | 0.164 µM (active)
CC(C)(C)NC(=O)C(c1ccco1)N(Cc1ccc2c(c1)OCO2)C(=O)Cn1nnc2ccccc21 (centres undefined) | -25.3% | 
Cc1sc2nc(CSCC(=O)Nc3c(Cl)cccc3Cl)[nH]c(=O)c2c1C |  | 9.2 µM (active)
CCC(=O)Nc1ccc(C(=O)N2CCN(C(=O)c3ccco3)CC2)cc1 | -8.96% | 
CC(=O)Nc1ccn(Cc2c(F)cccc2Cl)n1 | -21.4% | 
O=C(CSc1ncccn1)NC(=O)NCc1ccccc1 | -8.73% | 
CC(C)(CNC(=O)c1ccc(Cl)c(S(=O)(=O)N2CCc3ccccc3C2)c1)N1CCOCC1 |  | 23.1 µM (active)
CCOCCCNS(=O)(=O)Cc1ccccc1 | 5.44% | 
CCOC(=O)c1ccccc1NS(=O)(=O)c1ccc(OC)cc1 |  | 14.6 µM (active)
Cc1ccc2c(c1)nnc1nnc(SCC(=O)O)n12 | -18% | 
COc1ccc(CNC(=O)C2CCN(S(C)(=O)=O)CC2)cc1 | 0.741% | 
CCOC(=O)c1sc(/N=C/C2=C(O)CC(C)(C)CC2=O)c(C(=O)OCC)c1C | 2.25% | 
Cc1cc(C)cc(OCC(=O)O/N=C(\N)Cc2ccc([N+](=O)[O-])cc2)c1 | 0.454% | 
Nc1cc(N)nc(SCc2cccc(F)c2)n1 | 2.63% | 
